Measured values from PubChem BioAssay.
Values without a mark were called inactive. The rule behind the calls is not given here.

What follows are molecules tested against Pantothenate synthetase (Mycobacterium tuberculosis (strain ATCC 25618 / H37Rv)) (UniProt P9WIL5) (assay: Coupled enzyme confirmation of inhibitors against recombinant Mtb PanC (AID 375;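 note: 0% = full reaction with vehicle and 100% = no enzyme background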)). Conditions: coupled enzyme assay; at 10 µM, stronger effect = higher value.
Sequence of Pantothenate synthetase (Mycobacterium tuberculosis (strain ATCC 25618 / H37Rv)) (P9WIL5 whole entry, looked up): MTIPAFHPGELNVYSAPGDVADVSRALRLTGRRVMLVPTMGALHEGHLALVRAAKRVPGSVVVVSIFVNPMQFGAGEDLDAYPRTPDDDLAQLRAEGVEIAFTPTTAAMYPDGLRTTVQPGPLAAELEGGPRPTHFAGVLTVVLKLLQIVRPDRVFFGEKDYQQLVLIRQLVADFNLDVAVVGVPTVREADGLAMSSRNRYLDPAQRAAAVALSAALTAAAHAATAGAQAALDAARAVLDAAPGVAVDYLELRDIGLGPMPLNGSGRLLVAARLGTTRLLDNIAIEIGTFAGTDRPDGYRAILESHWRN

Row | SMILES | inhibition
1 | O=C(OCC(=O)N1CCCCCC1)c1cccs1 | 0%
2 | CCOc1ccc(OCC)c2sc(C)nc12 | 2%
3 | CN(CC(O)COCc1cccs1)C1CCCCC1 (centres undefined) | 1%
4 | CCCc1cc(-c2n[nH]c(C)c2-c2ccc(C(=O)OCC)o2)c(O)cc1O | 6%
5 | N#Cc1cnc(SCCc2ccccc2)nc1N | 0%
6 | CCCOC(=O)C1[C@H]2C(=O)N(CCCOC)C[C@]23C=C[C@H]1O3 (some centres undefined) | 0%
7 | CCN1CCN(C(=O)C2CC(c3ccc(F)cc3)=NO2)CC1 (centres undefined) | 0%
8 | CCn1cc(C(=O)N2CCN(C(=O)c3ccco3)CC2)c2cc(OC)c(OC)cc2c1=O | 0%
9 | N#CCSc1nc(-c2ccccc2)cs1 | 0%
10 | CCCNC(=O)NS(=O)(=O)c1ccc(Cl)cc1 | 5%
11 | COC(=O)Nc1nc2ccc(Sc3ccccc3)cc2[nH]1 | 8%
12 | S=C(c1cccs1)N1CCCC1 | 0%
13 | COC(=O)c1ccc(CSc2ncnc3c2nnn3-c2ccc(OC)cc2)o1 | 0%
14 | COc1cc2c(cc1OC)-c1nnc(C)n1C1(CCCC1)C2 | 0%
15 | Cc1ccccc1CN1CCN(C(=O)c2cccc(F)c2)CC1 | 0%
16 | COC(=O)c1[nH]c2ccc(C)cc2c1NC(=O)CN1CCN(C(=O)c2ccccc2)CC1 | 4%
17 | Fc1ccccc1Cn1nnc2c(-n3ccnc3)ncnc21 | 0%
18 | CCOCCn1c(CN2CCC(Cc3ccccc3)CC2)nc2c1c(=O)n(C)c(=O)n2C | 0%
19 | CCCCNC(=O)CSc1nc2ccc(N3CCOCC3)cc2c(=O)n1CCc1ccccc1 | 15%
20 | CCOc1ccc(C(C)=O)cc1COc1ccc(-n2cnnn2)cc1 | 13%

Row | SMILES | inhibition
21 | CSc1nc(N2CCOCC2)c2c(c1C#N)CCCCC2 | 0%
22 | CC1(C)CC(=O)c2cnc(NC(=O)Cc3ccc(Cl)cc3)nc2C1 | 0%
23 | CCCCOc1ccccc1C(=O)NCCCC(=O)O | 0%
24 | CCC(C)NC(=O)c1ccccc1NC(=O)C(C)N(c1ccccc1)S(C)(=O)=O (centres undefined) | 0%
25 | N#CCc1c(C#N)c(N)nc(N2CCN(S(=O)(=O)c3ccccc3)CC2)c1C#N | 6%
26 | Cc1cccc2c1N(CC(=O)OC(C)C)C(=O)C2=O | 0%
27 | COc1ccc(C2C(C(=O)N3CCC(C)CC3)c3ccccc3C(=O)N2C)cc1 (centres undefined) | 0%
28 | CC(=O)Nc1ccc(S(=O)(=O)n2cnc(C)c2)cc1 | 3%
29 | CC(C)C(=O)Nc1ccc(-c2nc3cccnc3o2)cc1 | 2%
30 | C=CCn1c(=O)c2ccccc2n2c(SCC(=O)Nc3cc(C)on3)nnc12 | 0%
31 | O=C(NCc1ccc2c(c1)OCO2)c1ccccn1 | 6%
32 | COc1ccccc1C(O)P(=O)(OC(C)C)c1ccc(N(C)C)cc1 (centres undefined) | 0%
33 | Cn1c(-c2ccc(F)cc2)cnc1NCc1ccccc1 | 0%
34 | Cc1c(C(=O)Nc2ccncc2)oc2c1C(=O)CC(C)(C)C2 | 5%
35 | CCC(C)(C(=O)NC1CCCC1)N(Cc1cccs1)C(=O)Cc1cccs1 (centres undefined) | 0%
36 | CN(C)c1ccc(NC(=O)Nc2cccc(Cl)c2)cc1 | 0%
37 | Cc1cc(=O)oc2c1ccc1oc(/C(=N/O)c3ccccc3)c(C)c12 | 0%
38 | Cc1ccc(CCNC(=O)C2CCN(S(=O)(=O)c3cccc4nsnc34)CC2)cc1 | 6%
39 | Cc1c(NC(=O)c2ccc(COc3ccc4ccccc4c3)o2)c(=O)n(-c2ccccc2)n1C | 0%
